Rows were chosen to be rich in hits. Some 1.9% of all compounds tested hit in one or more screens of this group.
Neddyl block: inhibitors of cullin neddylation, primary screen, biochemical, TR-FRET, uHTS, NAE and Ubc12; hit rate 0.58% among 360,000; inhibition, % at 25 µM; in the data active means inhibition above about 36%
dFosB act-1: activators of delta FosB homodimer, primary screen, biochemical, fluorescence polarization, TAMRA-CDK5 oligo, single point; AID 493131, 2011; purified delta FosB; percent of positive-control signal above neutral wells; hit rate 0.99% among 340,000; Protein FosB (Mus musculus), P13346; activation, % at 25 µM;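 active means mean activation above about 17%, with every replicate also reaching it, limit read from the data, passing the limit was not always enough; inconclusive means only one of the two conditions met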
GSIS activator: GLuc luminescence reporter in INS-1E cells, primary screen for activators of glucose-dependent secretion of insulin; INS-1E GLuc reporter insulin secretion, 2-3 h; activation, % at 16.6 µM; hit rate 0.61% among 370,000; AID 743287, 2014;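 active means lowest replicate activation of at least 40%, so every replicate reaches that level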;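 further: 0% = median of neutral control wells and 100% = median of IBMX positive control wells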
Vif inh: HIV Vif self-association inhibitors, primary screen, imaging, HEK293T, single point | HEK293T cells, Vif self-association by quenched fluorescence, 24 h | hit rate 0.35% among 340,000 | inhibition, % at 7.49 µM; in the data active means inhibition above about 50%, passing the limit was not always enough; inconclusive means no clear call, values can overlap the other calls; inactive means below about 31%
A1 inh: caspase 3/7 activation in MEF A1-2A-BIM cells, primary screen, A1 inhibitor project, cell-based, luminescence, HTS. caspase activation, % (test concentration not listed). Caspase-Glo 3/7 luminescence, 3 h; percent of clofoctol response, vehicle zero. hit rate 0.066% among 330,000;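 active means over half of replicate activation scores above 10%, or exactly half above 10 with the replicate mean above 10; inconclusive means replicate mean below 10 yet half the replicates above 10; inactive means over half of replicates below 10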
dFosB act-2: activators of mouse delta FosB DNA binding, confirmation, biochemical, fluorescence polarization, TAMRA-CDK5 oligo, cherry-picked samples | shares compounds with dFosB act-1 | purified delta FosB; normalised: neutral wells 0, positive control 100 | 2,400 tested, under 10 active | activation, % at 24.9 µM | AID 588690, 2011;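 active means highest replicate activation at or above 34% and every replicate reaching that threshold; inconclusive means meets only one of the two criteria; inactive means meets neither criterion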;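 further: higher polarization means more probe DNA bound by delta FosB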
* hit, by the source's call; ? = inconclusive; / = not tested or not shown.

SMILES	Neddyl block	dFosB act-1	GSIS activator	Vif inh	A1 inh	dFosB act-2
COc1ccccc1-c1nnc(-c2ccc(C)cc2)o1	17.3	-23.2	-1.6	-0.9	-2.3	/
O=C(N/N=C/c1ccncc1)c1cccc(NC(=O)c2ccc(Cl)cc2)c1	24.3	41.1*	5.1	-1.8	0.2	5.0
CC(=O)c1sc(NC(=O)c2ccc(Cl)cc2)nc1C	-48.6	34.4*	-9.7	3.0	-9.1	1.8
O=C(CN1C(=O)C2CC=CCC2C1=O)Nc1nnc(SCc2ccc(Cl)cc2)s1 (stereo not drawn)	-0.4	-9.1	/	/	-0.4	/
O=C(Cc1ccncc1)NCC[C@@H]1CC[C@@H](NC(=O)C2CCCCC2)[C@H](CO)O1	/	/	2.0	/	/	/
O=C(O)c1ccccc1OC(C(=O)Nc1cc(Cl)cc(Cl)c1)c1ccccc1 (stereo not drawn)	/	35.8*	-7.8	5.0	2.6	0.3
O=C(CSc1nc2sc3c(c2c(=O)n1-c1ccccc1)CCCC3)NCc1ccco1	-6.6	52.5*	2.1	10.0	/	7.7
CN(C)C(=O)c1ccc(-c2ccccc2[C@@H]2[C@@H](CO)N(C(=O)C3CC3)[C@H]2C#N)cc1	/	/	-8.0	/	/	/
O=C(O)c1ccc(COc2ccccc2/C=C2/NC(=O)N(c3cccc(Cl)c3)C2=O)cc1	11.0	28.4*	3.6	-3.2	0.7	3.9
CCOC(=O)c1c(C)[nH]c(C)c1C(=O)CSc1nc2ccccc2c(=O)n1-c1ccc(Cl)cc1	-359.6	-0.2	-30.1	-12.5	-1.0	/
COc1ccc(OC)c(Nc2nc(-c3ccncc3)nc3ccccc23)c1	/	-6.6	16.5	13.0	0.6	/
C[C@@H]1CCCCO[C@H](CN(C)C(=O)C2CCCCC2)[C@@H](C)CN([C@@H](C)CO)C(=O)c2cc(NC(=O)C3CCCCC3)ccc2O1	/	/	-26.4	/	/	/
COc1ccc(OC)c(/C=C/C(=O)OCC(=O)Nc2ccc(Cl)c(S(=O)(=O)N(C)C)c2)c1	/	-3.0	1.1	-5.3	0.3	/
CCCNC(=O)N1CC2(C1)[C@@H](c1ccccc1)[C@@H](CO)N2Cc1cccc(F)c1	/	/	9.2	/	/	/
COc1ccc(-c2nnc(SCC(=O)NCc3cccs3)n2C)cc1	2.4	-2.6	-7.6	-4.9	0.5	/
CN(C)CCCNc1ncnc2sc(-c3ccccc3)cc12	3.1	27.2*	6.1	-7.6	-1.1	0.7
COc1ccc(NC(=O)c2cc(-c3ccc4c(c3)OCO4)on2)cc1OC	19.4	32.9*	1.0	15.5	-0.6	2.0
Cc1cc(C)cc(NC(=O)Cn2nnc(C(=O)NCc3ccc4c(c3)OCO4)c2N)c1	-1.4	76.9*	2.4	-7.9	0.3	1.8
O=C(Nc1ccc2oc(-c3ccncc3)nc2c1)c1ccc2c(c1)OCCO2	6.6	45.6*	22.5	8.1	-0.1	0.4
CC(=O)c1cn(CC(=O)Nc2cccc(C)c2C)c2ccccc12	1.3	-7.1	-4.6	-13.2	-0.2	/

Source: PubChem
